Measurements published in PubChem BioAssay AID540333 (Southern Research Specialized Biocontainment Screening …, 2011).
About 320 (3.2%) of roughly 10,000 compounds were called active. This excerpt belongs to a sample that is enriched for actives. Values without a mark were called inactive. Cut-off read from the data, not from the text of the source: active = CPE inhibition mostly above about 9.1% (no sharp cut-off); inactive = mostly below about 7.2%.

Assay: antivirals protecting cells from dengue CPE – CPE readout, HTS (AID 540333)
Settings: Dengue virus CPE inhibition in host cells, at 20 µM; active compounds read high

SMILES	CPE inhibition
C[C@@]12C(=O)Nc3ccc(Br)cc3C(=O)N1[C@H]1c3cc(Cl)ccc3OC[C@@H]1[C@@H]2c1ccccc1	18.8% (active)
O=C(Nc1cccc(Cl)c1)Nc1cc(S(=O)(=O)N2CCOCC2)ccc1N1CCCC1	8.49%
CCCCNc1c(-c2cccc(-c3ccc(OC)cc3)c2)nc2cc(C)ccn12	inactive
CCCCOc1ccc(/C=C/C(=O)OCC(=O)NC(=O)NCC(C)C)cc1OCC	inactive
C=CCn1c(SCC(=O)c2[nH]c(C)c(C(=O)OCC)c2C)nc2scc(-c3ccc(OC)cc3)c2c1=O	inactive
CCc1ccc(OCC2c3cc(OC)c(OC)cc3CCN2C(=S)NCCOC)cc1 (stereo not drawn)	17.3% (active)
CCOC(=O)c1cc(-c2ccccc2)sc1NC(=O)C(C)Sc1nnc(N)s1 (stereo not drawn)	19% (active)
O=C(CN1CCN(Cc2ccccc2)CC1)Nc1ccc(S(=O)(=O)N2CCOCC2)cc1	inactive
COCC(C)NC(=O)c1ccccc1[N+](=O)[O-] (stereo not drawn)	1.6%
CN(c1ccccc1)S(=O)(=O)c1cccc(NC(=O)CSc2ncc(C(F)(F)F)cc2Cl)c1	22.4% (active)
CCOc1ccc(Br)cc1CNCCN1CCOCC1	inactive
COc1ccc(CN2C(=O)/C(=C/c3ccncc3)SC2=S)cc1	inactive
O=C(NCc1ccccc1)/C(=C/c1ccc(OC(F)F)cc1)c1ccccc1	9.52% (active)
Cc1ccc(C(=O)O/N=C(\N)c2cccnc2)cc1[N+](=O)[O-]	1.06%
COCCCN(C(=S)Nc1c(C)cc(C)cc1C)C(C)c1ccncc1 (stereo not drawn)	0.045%
CCOC(=O)N1CCN(C(=O)COc2cccc3c2CCN(Cc2ccc(F)cc2)C3=O)CC1	0.16%
CC(C)CN(C(=O)CSc1nn(-c2ccc(Cl)cc2)c(=S)s1)C1CCS(=O)(=O)C1 (stereo not drawn)	2.1%
Cc1cc(=O)[nH]c(N/N=C/c2ccc(Br)s2)n1	inactive
CCS(=O)(=O)c1nc(S(=O)(=O)c2ccc(Cl)cc2)c(N2CCc3ccccc3C2)s1	0.63%
CN(C)c1ccc(/C=C2\SC(=O)N(CC(O)Cn3c4ccccc4c4ccccc43)C2=O)cc1 (stereo not drawn)	2.39%

SMILES	CPE inhibition
O=S(=O)(c1ccc(-c2csc(Nc3ccc(F)cc3)n2)cc1)N1CCCC1	2.46%
Cc1ccc(NC(=O)CSc2nnc(-c3cccs3)o2)cc1S(=O)(=O)N1CCCCC1	inactive
COc1ccc2c(C)cc(Sc3nnnn3-c3ccccc3)nc2c1	3.01%
CCCCNC(=O)c1cccc2c(=O)c(C)c(-c3ccccc3)oc12	inactive
COc1cc(C(=O)NC(=S)N(CCc2ccccc2)CCc2ccccc2)cc(OC)c1OC	inactive
N#C/C(=C\c1ccc(Sc2ccccc2)o1)c1nc2ccccc2[nH]1	13% (active)
CCOC(=O)C1C(C(=O)OCC)C1(c1ccccc1)c1ccccc1 (stereo not drawn)	0.545%
CCOC(=O)N(NC(=O)C(O)(c1ccccc1)c1ccccc1)c1ccccc1	2.6%
COC(=O)CNC(=O)C1Nc2ccc(OC(F)(F)F)cc2C2C=CCC12 (stereo not drawn)	0.595%
CCOC(=O)c1c(C)nc2ccc(Cl)cc2c1-c1ccccc1	0.765%
Cc1ccc(NC(=O)c2cncc(Br)c2)cc1S(=O)(=O)N(C)C	inactive
Cc1nc2ccc(C(=O)O)cc2nc1C	0.025%
CCCn1c(C(C)Nc2nc(-c3ccc(Cl)c([N+](=O)[O-])c3)cs2)nc2ccccc21 (stereo not drawn)	29.9% (active)
CC(C)Sc1nnc(CNC(=O)C23CC4CC(CC(C4)C2)C3)n1Cc1ccccc1	14.9% (active)
Cc1nnc(SCc2cc(=O)oc3ccc4ccccc4c23)n1Cc1ccccc1	inactive
COc1ccc(C2CC(c3ccccc3)=NN2C(=O)CSc2ncccn2)cc1 (stereo not drawn)	0.205%
CCOC(=O)C1=C(Nc2ccccc2)CC(C)(O)C(C(=O)OCC)C1c1ccc(Cl)cc1 (stereo not drawn)	26.4% (active)
CCN(Cc1ccccc1)C(=O)C1CCN(C/C(C)=C/c2ccccc2)CC1	inactive
O=C1S/C(=C\c2ccccc2)C(=O)N1CC(O)Cn1c2ccccc2c2ccccc21 (stereo not drawn)	inactive
COc1ccc(CC(=O)Oc2cc(C)[nH]c(=O)c2[N+](=O)[O-])cc1	inactive

SMILES	CPE inhibition
CC(C)[C@H](NC(=O)c1ccccc1)C(=O)OCC(=O)N1CCCCCC1	1.74%
CCOC(=O)C(=NC1CCCCC1)NNc1cccc(C(F)(F)F)c1	5.4%
CC(C)(C)OC(=O)NCC(=O)Oc1cc2oc(=O)cc(-c3ccccc3)c2cc1Cl	24.3% (active)
COCc1nnc(NC(=O)c2cc(OC)c(OC)cc2[N+](=O)[O-])s1	0.875%
COc1ccc(COc2cc(-c3cccc(OC)c3)nc3ccc(NC(=O)c4ccc(Cl)cc4)cc23)cc1	4.84%
N/C(=N\OCC(=O)Nc1ccccc1)c1nonc1N	0.24%
COc1ccc(NC(=O)CC2(Cc3ccccc3)CCOC(C)(C)C2)cc1 (stereo not drawn)	inactive
Cc1nn(Cc2ccc(C(=O)N3N=C(C(F)F)CC3(O)C(F)F)o2)c(C)c1[N+](=O)[O-] (stereo not drawn)	0.095%
C/C(=N\NC(=O)CNc1cccc(C(F)(F)F)c1)c1cccc(Br)c1	7.08%
CNc1nc(Nc2ccc(C)c(Cl)c2)nc(N)c1[N+](=O)[O-]	9.08% (active)
CCOC(=O)[C@H]1[C@H]2COc3ccc(OC)cc3[C@@H]2N2C(=O)c3ccc(F)cc3NC(=O)[C@@]12C	inactive
Cc1cc(C)cc(NC(=O)C(NCC2CCCO2)c2ccccc2)c1 (stereo not drawn)	inactive
Cc1ccnc(NC(=S)NC(=O)c2ccco2)c1	0.58%
CCOC(=O)C1=C(Nc2ccccc2)CC(C)(O)C(C(=O)OCC)C1c1ccccc1 (stereo not drawn)	0.14%
CC(C)Oc1ccc(C(CC(=O)N(C)CCC#N)c2ccc(F)cc2)cc1 (stereo not drawn)	0.65%
S=C(NCCc1ccccc1)N/N=C/c1ccccc1Cl	18.4% (active)
CC(NC(=O)/C=C/c1cnc2ccccc2n1)C12CC3CC(CC(C3)C1)C2 (stereo not drawn)	12.8% (active)
CC(=O)Nc1ccc(S(=O)(=O)NCCSCc2cccc(Cl)c2)cc1	1.06%
